Experimental data taken from article PMC4336329 (PLoS ONE, 2015).
The whole screen tested about 310,000 compounds, of which about 14,000 (4.5%) showed an effect of 50% or more. The effect is printed as a negative number. The full list was thinned out, with strong results kept by preference.

The molecules below were run against human ether-à-go-go-related gene (hERG) potassium channel (human, UniProt Q12809) (assay: primary screen, population patch clamp on CHO cells stably expressing hERG; higher = less effect of the substance).
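Also: peak tail current of the secondary pulse compared with the same well before compound.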

human ether-à-go-go-related gene (hERG) potassium channel, sequence (Q12809 whole entry, looked up): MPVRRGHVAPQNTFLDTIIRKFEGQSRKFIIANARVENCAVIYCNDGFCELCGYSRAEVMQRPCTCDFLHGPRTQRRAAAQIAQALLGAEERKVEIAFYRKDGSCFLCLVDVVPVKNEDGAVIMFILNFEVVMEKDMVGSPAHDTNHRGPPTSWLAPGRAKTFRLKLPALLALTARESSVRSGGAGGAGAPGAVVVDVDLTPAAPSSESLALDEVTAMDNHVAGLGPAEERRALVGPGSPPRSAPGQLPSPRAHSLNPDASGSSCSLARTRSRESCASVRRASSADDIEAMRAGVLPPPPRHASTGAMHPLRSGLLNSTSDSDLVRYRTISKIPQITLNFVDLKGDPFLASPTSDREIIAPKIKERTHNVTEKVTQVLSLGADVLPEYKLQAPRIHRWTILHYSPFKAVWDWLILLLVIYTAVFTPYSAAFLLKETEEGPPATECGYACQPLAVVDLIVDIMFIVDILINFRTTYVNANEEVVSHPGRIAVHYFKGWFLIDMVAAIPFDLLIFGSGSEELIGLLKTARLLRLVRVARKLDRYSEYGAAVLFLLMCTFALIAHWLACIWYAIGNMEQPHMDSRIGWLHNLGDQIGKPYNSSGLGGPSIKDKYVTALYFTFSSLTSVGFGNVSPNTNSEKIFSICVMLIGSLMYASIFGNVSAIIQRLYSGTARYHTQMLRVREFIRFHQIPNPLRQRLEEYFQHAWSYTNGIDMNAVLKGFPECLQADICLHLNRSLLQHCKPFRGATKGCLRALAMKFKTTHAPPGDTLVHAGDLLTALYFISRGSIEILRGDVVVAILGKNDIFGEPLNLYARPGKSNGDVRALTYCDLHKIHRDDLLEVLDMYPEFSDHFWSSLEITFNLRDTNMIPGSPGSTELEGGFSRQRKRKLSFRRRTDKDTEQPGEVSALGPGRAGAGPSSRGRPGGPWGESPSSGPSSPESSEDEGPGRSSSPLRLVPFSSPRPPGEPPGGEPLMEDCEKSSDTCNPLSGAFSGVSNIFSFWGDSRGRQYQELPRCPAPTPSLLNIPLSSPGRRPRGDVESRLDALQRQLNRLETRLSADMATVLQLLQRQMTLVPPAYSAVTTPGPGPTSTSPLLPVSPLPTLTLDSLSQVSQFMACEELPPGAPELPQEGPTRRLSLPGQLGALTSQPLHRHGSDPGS

In order of rising “hERG current change (%, negative = inhibition) at 10uM” value:
1. COc1cc(C(CCN2CCCCC2)c2c(OC)cc(OC)c3c(C)cc(=O)oc23)cc(OC)c1OC (stereo not shown)  -99.6%
2. COc1cc(C(CCN2CCOCC2)c2c(OC)cc(OC)c3c(C)cc(=O)oc23)cc(OC)c1OC (stereo not shown)  -79.3%
3. COc1cc(C(CCN2CCCC2)c2c(OC)cc(OC)c3c(C)cc(=O)oc23)cc(OC)c1OC (stereo not shown)  -75.5%
4. COc1ccc(C(CCN2CCCC(C)C2)c2c(OC)cc(OC)c3c(C)cc(=O)oc23)cc1 (stereo not shown)  -74.3%
5. CCc1nc2ccc(C(=O)N3CCN(c4ccc([N+](=O)[O-])cc4)CC3)cc2nc1CC  -72.1%
6. COc1ccc(C(CCN2CCOCC2)c2c(OC)cc(OC)c3c(C)cc(=O)oc23)cc1 (stereo not shown)  -69.2%
7. COc1cc(OC)c2c(C)cc(=O)oc2c1C(CCN1CCOCC1)c1ccc2c(c1)OCO2 (stereo not shown)  -68.4%
8. C=C1CCN([C@@H](CC(C)C)C(=O)N2CCCC2)S(=O)(=O)c2ccccc21  -54.7%
9. CCN(CC)CCC(c1cc(OC)c(OC)c(OC)c1)c1c(OC)cc(OC)c2c(C)cc(=O)oc12 (stereo not shown)  -48.5%
10. CCOC(=O)CC(NCc1ccc(OC)c(OCC)c1)c1ccc(C)cc1.Cl (stereo not shown)  -39%
11. COc1cc(OC)c2c(-c3ccccc3)cc(=O)oc2c1C(CCN1CCCC(C)C1)c1ccc(N(C)C)cc1 (stereo not shown)  -30%
12. COc1cc(OC)c2c(C)cc(=O)oc2c1C(CCN1CCOCC1)c1ccc(N(C)C)cc1 (stereo not shown)  -28.5%
13. CCOc1ccc(S(=O)(=O)N2CCC(C(=O)OC(C)C(=O)N3CCOCC3)CC2)cc1 (stereo not shown)  -25.2%
14. COc1cc(OC)c2c(C)cc(=O)oc2c1C(CCN1CCN(c2ccccc2)CC1)c1ccc2c(c1)OCO2 (stereo not shown)  -11.1%
15. O=C(NCc1cccnc1)C1CCC(CNS(=O)(=O)c2cccc3nsnc23)CC1 (stereo not shown)  -9.63%
16. CCc1ccc(N(CC(=O)NC2CCCC2)S(=O)(=O)c2c(C)noc2C)cc1  -7.76%
17. CCOC(=O)CCc1c(C)nc2cc(-c3ccc(Cl)cc3)[nH]n2c1=O  -7.09%
18. COc1cc(C(CCN2CCN(c3ccccc3)CC2)c2c(OC)cc(OC)c3c(C)cc(=O)oc23)cc(OC)c1OC (stereo not shown)  -6.01%
19. CCOC(=O)N1CCN(C(=O)CN(c2cccc(OC)c2)S(C)(=O)=O)CC1  -5.17%
20. Cc1nnc(NC(=O)C2CCCN(S(=O)(=O)Cc3ccccc3)C2)s1 (stereo not shown)  -2.64%
21. CCOC(=O)c1c(CC(C)C)csc1NC(C)=O  -2.62%
22. COc1ccccc1C(=O)NCC(=O)OCC(=O)c1ccc2c(c1)-c1ccccc1C2  -0.208%
23. CNC(=O)COc1coc(CN2CCN(c3ccc(OC)cc3)CC2)cc1=O  1.11%
24. COc1cc(OC)c2c(-c3ccccc3)cc(=O)oc2c1C(CC(=O)N1CCOCC1)c1ccc2c(c1)OCO2 (stereo not shown)  1.51%
25. CC(C)[C@H](NC(=O)N1c2ccccc2NC(=O)[C@@H]1C(C)C)C(=O)N[C@@H](Cc1c[nH]c2ccccc12)C(=O)O  3.11%
26. COC(=O)Cn1c(CN2CCOCC2)nc2c1c(=O)[nH]c(=O)n2C  3.43%
27. COc1cc(O)c(C(CCN2CCOCC2)c2cc(OC)c(OC)c(OC)c2)c(OC)c1 (stereo not shown)  8.02%
28. COc1ccc(C(CC(=O)N2CCCC(C)C2)c2c(OC)cc(OC)c3c(-c4ccccc4)cc(=O)oc23)cc1 (stereo not shown)  8.57%
29. O=C(Cc1ccccc1[N+](=O)[O-])N/N=C/c1cccnc1  10%
30. COc1ccccc1C(=O)NC(=O)CSc1nc(C)cs1  12%
31. COc1ccc(C(CC(=O)N2CCOCC2)c2c(OC)cc(OC)c3c(-c4ccccc4)cc(=O)oc23)cc1 (stereo not shown)  12%
32. C=C1CCN([C@@H](CC(C)C)C(=O)N2CCOCC2)S(=O)(=O)c2ccccc21  13.3%
33. Oc1ccc(Br)cc1CNn1cnnc1  13.9%
34. COc1cc(OC)cc(-c2c(-c3ccc(F)cc3)c3cc(-c4ccc5cc[nH]c5c4)ccc3n2C)c1  14.2%
35. O=C(O)CSc1ccnc2cc(Cl)ccc12  16.2%
36. O=C(Nc1nnc(C2=COCCO2)o1)c1ccc(S(=O)(=O)N2CCCC2)cc1  17.2%
37. CC(C)C(NC(=O)c1ccco1)C(=O)NCC(c1ccco1)N1CCCCC1 (stereo not shown)  20%
38. COc1ccc(OC)c(CNc2ccc3c(c2)CCC3)c1  20.4%
39. CC(C(=O)O)n1nc2ccccc2n1 (stereo not shown)  21.4%
40. C=C1CCN([C@@H](CC(C)C)C(=O)O)S(=O)(=O)c2ccccc21  22.6%
